Assay results reported in PubChem BioAssay (Tox21).
Records with an inconclusive call do not appear. A call without a number means that no potency is given here. Calls of active or inactive are those of the source. Unless noted, calls follow the shape of the dose curve; as a rule, active = well fitted curve in the direction sought with a large enough effect in the repeat runs; inconclusive = weak or mixed curves; inactive = no such curve, though single readings can be large; an effect the other way counts as inactive or inconclusive.

Key:
[1] = A CellTox Green Cytotoxicity Assay to monitor cytotoxicity in HEK293 cells - 32 hour (AID 1224881); also: nearly all actives have a fitted effect of over 40% in size; also: potency is read from the fitted curve at half-maximal effect
How it was run: (§1)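 Homogeneous no-lysis format: HEK293 cell suspension mixed with CellTox Green reagent, seeded, incubated 5 h at 37 C/5% CO2, then dosed by pintool with compound in DMSO.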

[2] = A CellTox Green Cytotoxicity Assay to monitor cytotoxicity in HepG2 cells - 0 hour (AID 1224882); also: nearly all actives have a fitted effect of over 35% in size
How it was run: (§2)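 Fluorescent DNA-binding dye, 600 HepG2 cells/well, 5 h preincubation then compound in DMSO; same plates read at 0–40 h, 37 C.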

[3] = A CellTox Green Cytotoxicity Assay to monitor cytotoxicity in HepG2 cells - 32 hour (AID 1224883); also: nearly all actives have a fitted effect of over 50% in size; also: potency is read from the fitted curve at half-maximal effect
How it was run: as §2

[4] = A CellTox Green Cytotoxicity Assay to monitor cytotoxicity in HEK293 cells - 8 hour (AID 1224884); also: nearly all actives have a fitted effect of over 35% in size; also: potency is read from the fitted curve at half-maximal effect
How it was run: as §1

[5] = qHTS RealTime-Glo MT Cell Viability Assay in HepG2 cells - 16 hour (AID 1224885); also: nearly all actives have a fitted effect of over 50% in size; also: potency is read from the fitted curve at half-maximal effect
How it was run: (§3)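 qHTS, HepG2, 600 cells/well, RealTime-Glo (NanoLuc + prosubstrate) added with cells; 5 h preincubation; DMSO compound addition; 37 C; luminescence at 0/8/16/24/32/40 h.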

[6] = qHTS RealTime-Glo MT Cell Viability Assay in HEK293 cells - 24 hour (AID 1224886); also: nearly all actives have a fitted effect of over 50% in size; also: potency is read from the fitted curve at half-maximal effect
How it was run: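 Assay medium contained NanoLuc luciferase plus cell-permeant prosubstrate, added with HEK293 cells at 600 cells/well. After 5 h at 37 C/5% CO2 compounds were added; plates stayed at 37 C for 40 h with serial luminescence reads.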

[7] = qHTS RealTime-Glo MT Cell Viability Assay in HEK293 cells - 8 hour (AID 1224887); also: nearly all actives have a fitted effect of over 50% in size; also: potency is read from the fitted curve at half-maximal effect
How it was run: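 Measured as luminescence from the same continuously cultured HEK293 wells at successive time points (0, 8, 16, 24, 32, 40 h) after compound addition. Reagent present from seeding; dosing at 5 h; incubation 37 C.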

[8] = A CellTox Green Cytotoxicity Assay to monitor cytotoxicity in HEK293 cells - 16 hour (AID 1224888); also: nearly all actives have a fitted effect of over 35% in size; also: potency is read from the fitted curve at half-maximal effect
How it was run: as §1

[9] = qHTS RealTime-Glo MT Cell Viability Assay in HepG2 cells - 0 hour (AID 1224889); also: nearly all actives have a fitted effect of over 50% in size
How it was run: as §3

[10] = A CellTox Green Cytotoxicity Assay to monitor cytotoxicity in HepG2 cells - 8 hour (AID 1224890); also: nearly all actives have a fitted effect of over 45% in size; also: potency is read from the fitted curve at half-maximal effect
How it was run: as §2

[11] = qHTS assay to identify small molecule antagonists of the estrogen receptor alpha (ER-alpha) signaling pathway using the BG1 cell line in the presence of 0.1 nM 17-beta-estradiol - cell viability counter screen (AID 1259241); also: nearly all actives have a fitted effect of over 40% in size; also: potency is read from the fitted curve at half-maximal effect
How it was run: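 VM7Luc4E2, 4,000 cells/well, phenol red-free medium + 10% charcoal-stripped FBS; 24 hr plating; cpd + 0.1 nM E2 final, 22 hr 37C/5% CO2; CellTiter-Fluor 30 min, fluorescence.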

[12] = molecular target: Androgen receptor (Homo sapiens) (UniProt P10275); test: qHTS assay to identify small molecule antagonists of the androgen receptor (AR) signaling pathway using the MDA cell line in the presence of 0.5 nM R1881 (AID 1259243); also: nearly all actives have a fitted effect of over 50% in size; also: potency is read from the fitted curve at half-maximal effect
Androgen receptor (Homo sapiens), sequence (P10275 whole entry, looked up): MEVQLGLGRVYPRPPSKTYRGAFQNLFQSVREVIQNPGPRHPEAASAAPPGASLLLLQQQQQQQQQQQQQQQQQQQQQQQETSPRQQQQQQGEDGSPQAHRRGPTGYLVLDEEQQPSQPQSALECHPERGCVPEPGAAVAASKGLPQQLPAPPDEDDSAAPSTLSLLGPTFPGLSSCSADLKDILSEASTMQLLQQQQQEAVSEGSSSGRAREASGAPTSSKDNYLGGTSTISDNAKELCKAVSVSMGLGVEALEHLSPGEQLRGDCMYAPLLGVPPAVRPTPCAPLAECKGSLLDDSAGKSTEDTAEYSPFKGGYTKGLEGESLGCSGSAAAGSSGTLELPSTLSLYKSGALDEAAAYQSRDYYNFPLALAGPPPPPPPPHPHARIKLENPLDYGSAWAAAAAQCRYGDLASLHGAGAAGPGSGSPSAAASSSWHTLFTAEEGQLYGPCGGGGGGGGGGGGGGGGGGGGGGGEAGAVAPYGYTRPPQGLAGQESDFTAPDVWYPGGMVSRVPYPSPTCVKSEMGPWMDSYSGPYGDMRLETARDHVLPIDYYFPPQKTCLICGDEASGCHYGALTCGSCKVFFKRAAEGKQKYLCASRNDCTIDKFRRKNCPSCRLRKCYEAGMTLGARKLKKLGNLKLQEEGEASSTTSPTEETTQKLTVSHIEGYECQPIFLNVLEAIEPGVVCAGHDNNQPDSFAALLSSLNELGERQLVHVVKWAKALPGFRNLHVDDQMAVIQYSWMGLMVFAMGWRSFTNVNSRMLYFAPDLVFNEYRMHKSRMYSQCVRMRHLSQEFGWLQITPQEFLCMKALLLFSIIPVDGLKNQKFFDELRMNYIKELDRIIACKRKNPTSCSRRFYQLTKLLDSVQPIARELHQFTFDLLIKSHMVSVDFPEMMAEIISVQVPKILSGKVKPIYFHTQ
How it was run: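 Cells: MDA-kb2 (MMTV-luc). Stimulus: 0.5 nM R1881. Time: 16 hr, 37C, no CO2. Detection: ONE-Glo luminescence after 30 min at RT.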

[13] = qHTS assay to identify small molecule phospholipidosis (PLD) inducers (AID 1259344; active = well fitted curve in the direction sought with a large enough effect; an effect the other way counts as inactive or inconclusive; also: potency is read from the fitted curve at half-maximal effect)
How it was run: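 Image-based: LipidTOX Red pit count/intensity per well and per cell; HepG2, 24 h compound at 37 C, PFA fixation, Hoechst counterstain.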

[14] = qHTS assay to identify small molecule HDAC inhibitors (AID 1259364);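 also: wild-type HCT-116 cells with endogenous class I/II HDAC activity; top concentration of the series differs between compounds; nearly all actives have a fitted effect of over 45% in size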
How it was run: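 After a 2 hr compound incubation (37C, 5% CO2), HCT-116 cells seeded at 1,500/well the day before received HDAC-Glo reagent; signal read as luminescence after 30 min at room temperature.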

[15] = qHTS assay to identify small molecule HDAC inhibitors - cell viability counter screen (AID 1259365); also: nearly all actives have a fitted effect of over 50% in size; also: potency is read from the fitted curve at half-maximal effect
How it was run: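 Luminescence from CellTiter-Glo, developed 30min at room temperature, reports viability of wild-type HCT-116 cells treated 2hr with compounds at 37 C and 5% CO2 after overnight plating.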

[16] = qHTS assay to identify small molecule agonists of the sonic hedgehog signaling (Shh) pathway - cell viability counter screen (AID 1259366); also: nearly all actives have a fitted effect of over 50% in size; also: potency is read from the fitted curve at half-maximal effect
How it was run: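 Cytotoxicity counter screen run in the same wells as the Shh reporter assay. NIH/3T3 cells carrying a Gli1 response element–driven luciferase were treated with DMSO-dissolved compounds for 24hr, and live-cell protease activity was measured with CellTiter-Fluor.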

[17] = qHTS assay to identify small molecule antagonists of the sonic hedgehog signaling (Shh) pathway - cell viability counter screen (AID 1259367); also: nearly all actives have a fitted effect of over 55% in size; also: potency is read from the fitted curve at half-maximal effect
How it was run: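 Tox21 library chemicals were tested on a Gli1-Luc NIH/3T3 clone (2,000 cells/well) stimulated by conditioned medium; viability was quantified as fluorescence from CellTiter-Fluor reagent added at 23 hr.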

[18] = molecular target: Estrogen receptor (Homo sapiens) (UniProt P03372); test: qHTS assay to identify small molecule antagonists of the estrogen receptor alpha (ER-alpha) signaling pathway using the BG1 cell line in the presence of 0.1 nM 17-beta-estradiol (AID 1259244); also: nearly all actives have a fitted effect of over 50% in size; also: potency is read from the fitted curve at half-maximal effect
Estrogen receptor (Homo sapiens), sequence (P03372 whole entry, looked up): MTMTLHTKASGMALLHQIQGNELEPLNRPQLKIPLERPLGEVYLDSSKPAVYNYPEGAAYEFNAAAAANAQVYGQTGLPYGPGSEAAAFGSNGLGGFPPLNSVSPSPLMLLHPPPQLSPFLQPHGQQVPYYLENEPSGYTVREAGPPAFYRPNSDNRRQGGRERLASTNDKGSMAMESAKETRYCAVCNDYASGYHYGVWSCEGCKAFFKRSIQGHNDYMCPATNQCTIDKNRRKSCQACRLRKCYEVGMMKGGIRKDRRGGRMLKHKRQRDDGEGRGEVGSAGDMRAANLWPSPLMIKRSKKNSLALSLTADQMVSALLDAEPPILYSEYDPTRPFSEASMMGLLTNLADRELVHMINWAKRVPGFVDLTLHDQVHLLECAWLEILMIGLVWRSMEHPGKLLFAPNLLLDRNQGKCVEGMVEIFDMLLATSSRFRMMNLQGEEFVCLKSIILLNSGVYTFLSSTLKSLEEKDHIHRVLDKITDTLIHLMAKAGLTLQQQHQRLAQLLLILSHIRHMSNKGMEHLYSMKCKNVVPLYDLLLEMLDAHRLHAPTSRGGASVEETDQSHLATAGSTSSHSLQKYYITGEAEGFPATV
How it was run: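 Seeding of stripped-serum-adapted VM7Luc4E2 cells, 24 h attachment, compound transfer, then 0.1 nM final 17beta-estradiol; after 22 h incubation, ONE-Glo reagent and luminescence reading.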

[19] = qHTS assay to identify small molecule agonists of the sonic hedgehog signaling (Shh) pathway (AID 1259368; calls by dose curve;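 also: NIH/3T3-derived 3T3Gli1-Luc cells carrying a stable Gli1-driven firefly luciferase reporter; series mostly up to about 92 µM; nearly all actives have a fitted effect of over 15% in size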)
How it was run: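 Stable NIH/3T3 Gli1-Luc reporter clone; 24 hr cpd exposure after a 4 hr settling period; luminescence endpoint.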

[20] = qHTS assay to identify small molecule antagonists of the androgen receptor (AR) signaling pathway using the MDA cell line in the presence of 0.5 nM R1881 - cell viability counter screen (AID 1259242); also: nearly all actives have a fitted effect of over 45% in size; also: potency is read from the fitted curve at half-maximal effect
How it was run: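 Human breast carcinoma MDA-kb2 cells, cultured without CO2, receive compounds alongside 0.5 nM (final) R1881 agonist. After 16 hr at 37C, viability is taken as live-cell protease signal.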

Compound	Potency [1]	Potency [2]	Potency [3]	Potency [4]	Potency [5]	Potency [6]	Potency [7]	Potency [8]	Potency [9]	Potency [10]	Potency [11]	Potency [12]	Potency [13]	Potency [14]	Potency [15]	Potency [16]	Potency [17]	Potency [18]	Potency [19]	Potency [20]
Clc1ccc2nsnc2c1NC1=NCCN1	inactive	inactive	inactive	inactive	inactive	inactive	inactive	inactive	inactive	inactive	inactive	inactive	inactive	inactive	inactive	inactive	inactive			
OCCN1CCN(CC/C=C2/c3ccccc3Sc3ccc(C(F)(F)F)cc32)CC1	26.8 µM (active)	inactive	15.1 µM (active)	23.9 µM (active)	23.9 µM (active)	19 µM (active)	21.3 µM (active)	26.8 µM (active)		23.9 µM (active)	inactive	26.6 µM (active)	10 µM (active)		inactive	21.1 µM (active)	inactive	inactive	inactive	
CCCCCCCCCCCCCC[P+](CCCC)(CCCC)CCCC (tested in a mixture with another compound)	15.6 µM (active)	inactive	15.6 µM (active)	19.6 µM (active)	19.6 µM (active)	1.96 µM (active)	15.6 µM (active)	17.5 µM (active)	inactive	22 µM (active)	inactive	1.94 µM (active)		inactive		27.5 µM (active)	61.5 µM (active)		inactive	19.4 µM (active)
CCCCCCCCCCCCCCCC[N+](C)(C)CCN(Cc1ccc(OC)cc1)c1ncccn1	9.52 µM (active)	inactive	6.74 µM (active)	19 µM (active)	8.49 µM (active)	1.07 µM (active)	2.13 µM (active)	19 µM (active)	inactive	19 µM (active)	inactive		inactive	inactive					inactive	
COC(=O)c1cc(Cl)ccc1OC	inactive	inactive	inactive	inactive	inactive	inactive	inactive	inactive	inactive	inactive	inactive	inactive			inactive	inactive	inactive	inactive	inactive	inactive
CCCCCCCCCCn1cc[n+](CCCCCCCCCC)c1C	19.5 µM (active)	inactive	17.4 µM (active)	19.5 µM (active)	21.9 µM (active)	2.19 µM (active)	21.9 µM (active)	19.5 µM (active)	inactive	39 µM (active)	68.7 µM (active)	2.17 µM (active)		inactive	61.2 µM (active)		30.7 µM (active)	3.86 µM (active)	inactive	30.7 µM (active)
O=C(Nc1ccc(Oc2ccc(Cl)cc2)c(Cl)c1)c1cc(I)cc(I)c1O	inactive	inactive	inactive	inactive	inactive	inactive	inactive	inactive	inactive	inactive			inactive	inactive	inactive	inactive	inactive		inactive	
O=C(NO)C1(NS(=O)(=O)c2ccc(Oc3ccc(F)cc3)cc2)CCOCC1	inactive	inactive	inactive	inactive	inactive	inactive	inactive	inactive	inactive	inactive	inactive			inactive	inactive	inactive	inactive	61.1 µM (active)	inactive	
Oc1cccc2cc3cccc(O)c3c(O)c12	inactive	inactive	inactive	inactive	inactive	inactive	inactive	inactive	inactive	inactive	inactive			inactive	inactive	inactive	inactive		inactive	inactive
CC(C)c1ccc2c(c1)CC[C@H]1[C@](C)(CN)CCC[C@]21C	19.5 µM (active)	inactive	12.3 µM (active)	38.9 µM (active)	17.4 µM (active)	12.3 µM (active)	21.9 µM (active)	24.5 µM (active)		43.6 µM (active)	inactive			inactive	inactive	48.6 µM (active)				48.6 µM (active)
CCC(C)(C)C1CCCCC1OC(C)=O (stereo unspecified)	inactive	inactive	inactive	inactive	inactive	inactive	inactive	inactive	inactive	inactive	inactive			inactive	inactive	inactive	inactive	inactive	inactive	inactive
N#CC1(c2ccc(F)cc2)CCC(=O)CC1	inactive	inactive	inactive	inactive	inactive	inactive	inactive	inactive	inactive	inactive	inactive				inactive	inactive	inactive	inactive		inactive
Cc1cc(O)c2ccccc2c1O	9.52 µM (active)	inactive	13.4 µM (active)	9.52 µM (active)	13.4 µM (active)	7.56 µM (active)	5.35 µM (active)	9.52 µM (active)		21.3 µM (active)	29.8 µM (active)	11.9 µM (active)	inactive			5.31 µM (active)	13.3 µM (active)	13.3 µM (active)	inactive	18.8 µM (active)
